From PubChem BioAssay
Hits are enriched below; roughly 1.4% of the tested compounds scored in any of these assays.
LANA-H2B inh = blocks KSHV LANA binding to histone H2A/H2B. cell-free LANA-H2A/H2B peptide, fluorescence polarization. inhibition, % (no concentration beside the values). 320,000 tested, 0.6% active. AID 2629; in the data active means inhibition mostly above about 10%, no sharp cut-off; inactive means mostly below about 6.7%
Target sequence (Q9QR71 whole entry, looked up): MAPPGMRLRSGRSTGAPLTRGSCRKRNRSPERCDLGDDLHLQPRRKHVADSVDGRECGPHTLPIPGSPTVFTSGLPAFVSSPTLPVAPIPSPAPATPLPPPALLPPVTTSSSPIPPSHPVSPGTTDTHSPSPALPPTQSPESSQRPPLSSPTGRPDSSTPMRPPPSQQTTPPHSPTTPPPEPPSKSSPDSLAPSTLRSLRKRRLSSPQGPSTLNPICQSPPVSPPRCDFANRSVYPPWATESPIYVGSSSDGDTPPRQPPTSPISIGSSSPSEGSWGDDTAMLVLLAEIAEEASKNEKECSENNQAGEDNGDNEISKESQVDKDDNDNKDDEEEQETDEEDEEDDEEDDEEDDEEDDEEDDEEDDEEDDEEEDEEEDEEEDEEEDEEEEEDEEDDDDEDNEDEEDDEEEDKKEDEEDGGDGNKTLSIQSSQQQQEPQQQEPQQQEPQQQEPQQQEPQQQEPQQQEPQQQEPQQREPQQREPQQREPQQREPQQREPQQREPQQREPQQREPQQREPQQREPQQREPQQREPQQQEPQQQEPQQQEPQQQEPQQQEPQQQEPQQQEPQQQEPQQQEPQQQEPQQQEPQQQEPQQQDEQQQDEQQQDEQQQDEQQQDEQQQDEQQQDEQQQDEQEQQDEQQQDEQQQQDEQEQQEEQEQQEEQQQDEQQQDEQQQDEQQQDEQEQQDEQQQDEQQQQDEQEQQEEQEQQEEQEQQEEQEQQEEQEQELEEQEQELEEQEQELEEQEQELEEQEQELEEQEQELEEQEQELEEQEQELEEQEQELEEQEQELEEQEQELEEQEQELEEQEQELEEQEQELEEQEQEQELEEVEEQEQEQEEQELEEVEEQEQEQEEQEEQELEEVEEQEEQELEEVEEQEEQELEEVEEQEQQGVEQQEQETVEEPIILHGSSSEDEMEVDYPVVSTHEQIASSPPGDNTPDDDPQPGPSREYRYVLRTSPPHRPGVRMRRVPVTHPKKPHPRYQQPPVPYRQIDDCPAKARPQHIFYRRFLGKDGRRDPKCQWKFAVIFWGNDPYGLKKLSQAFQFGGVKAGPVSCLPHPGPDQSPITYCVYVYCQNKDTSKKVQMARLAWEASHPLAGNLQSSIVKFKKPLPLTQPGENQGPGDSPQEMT
HDAC3 inhib = human HDAC3 inhibition. 320,000 tested, 0.15% active. AID 2718. O15379. recombinant HDAC3, fluorogenic peptide/trypsin coupled, fluorescence. inhibition, % at 8.3 µM; in the data active means inhibition above about 26%, passing the limit was not always enough
APOBEC3G inh = inhibitors of human APOBEC3G DNA deaminase; Q9HC16; recombinant A3G, ssDNA deamination FAM/TAMRA fluorescence; inhibition, % at 20 µM; 330,000 tested, 0.28% active; AID 493012;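 active means inhibition of at least 40% at 20 µM, with no more than 30% in the related APOBEC3A deaminase screen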;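 further: plate controls were DMSO wells with A3G for no effect and wells lacking A3G enzyme for full effect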
A3A deaminase = human APOBEC3A DNA deaminase inhibition | P31941 | recombinant A3A, FAM/TAMRA ssDNA deamination fluorescence | inhibition, % at 20 µM | 330,000 tested, 0.41% active;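 active means at least 40% inhibition at 20 µM here, with at most 30% in a related deaminase screen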;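 further: plate controls were A3A with DMSO for no effect and wells lacking A3A enzyme for full effect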
Active calls of the source: *; ! = not confirmed by another sample.

Cc1ccc(CN(C(=O)c2ccco2)C(C(=O)NC2CCCC2)c2cccnc2)cc1 (stereo not given) was read as LANA-H2B inh active, HDAC3 inhib 3, APOBEC3G inh -2 and A3A deaminase -3.
Screening O=C(CSc1ccc2nnc(-c3cccnc3)n2n1)Nc1ccc(F)cc1 returned LANA-H2B inh 31*, HDAC3 inhib -4, APOBEC3G inh -7 and A3A deaminase -3.
`CC1CCCC(NC(=S)NC(=O)c2ccccc2Br)C1C` (stereo not given) gave LANA-H2B inh -1, HDAC3 inhib 3, APOBEC3G inh -8 and A3A deaminase -4.
Screening CCOC(=O)N1CCc2c(sc(NC(=O)CCS(=O)(=O)c3ccccc3)c2C(N)=O)C1 returned LANA-H2B inh -9, HDAC3 inhib -2, APOBEC3G inh -4 and A3A deaminase -3.
For COc1ccc(NC(=O)c2cc(F)cc(F)c2)cc1S(=O)(=O)N1CCCCC1 the results were LANA-H2B inh 18*, HDAC3 inhib 3, APOBEC3G inh 4 and A3A deaminase 9.
For COc1ccc(O)c(C(=O)c2cnn(C(=O)c3cc(C)oc3C)c2)c1 the results were LANA-H2B inh -6, HDAC3 inhib -1, APOBEC3G inh -6 and A3A deaminase -4.
CCC(C)(C)c1ccc(OCCCC[n+]2ccc(C)cc2)c(C(C)(C)CC)c1 was read as LANA-H2B inh 8, HDAC3 inhib 34*, APOBEC3G inh -6 and A3A deaminase -1.
Screening CCNC(=O)N(CC)C[C@H]1N[C@@](Cc2ccccc2)(C(=O)OC)[C@H]2C(=O)N(C)C(=O)[C@@H]12 returned LANA-H2B inh 1, HDAC3 inhib 1, APOBEC3G inh -8 and A3A deaminase -5.
Screening Cn1ncc(Br)c1C(=O)N/N=C/c1cccc(OC2CSC2)c1 returned LANA-H2B inh 1, HDAC3 inhib -9, APOBEC3G inh -2 and A3A deaminase 0.
For O=C(CC1C[C@H](C(=O)N2CCOCC2)[C@@]2(CCC3CCCC3)c3[nH]c4ccccc4c3CCN2C1=O)NCc1ccco1 (stereo not given in full) the results were LANA-H2B inh -17, HDAC3 inhib -6, APOBEC3G inh -5 and A3A deaminase -3.
For O=C(O)CCc1[nH]c2ccccc2c1Sc1ccccc1 the results were LANA-H2B inh 3, HDAC3 inhib 9, APOBEC3G inh -9 and A3A deaminase -4.
For COC(=O)c1cc(NC(=O)c2cc3ccccc3o2)cc(C(=O)OC)c1 the results were LANA-H2B inh 16*, HDAC3 inhib -4, APOBEC3G inh 24 and A3A deaminase -6.
`CC(C)C[C@H](NC(=O)c1nc[nH]c1C(=O)NC1CCN(C(=O)OC(C)(C)C)CC1)C(=O)OCc1ccccc1` gave LANA-H2B inh -1, HDAC3 inhib 44*, APOBEC3G inh -10 and A3A deaminase -3.
COc1cc(OCc2ccccc2)c(C(=O)/C=C/c2ccc3c(c2)OCO3)c(OC)c1OC was read as LANA-H2B inh -3, HDAC3 inhib -4, APOBEC3G inh 10 and A3A deaminase 2.
Cc1ccc(C(C(=O)NC(C)(C)C)N(CC2CCCO2)C(=O)CCC(=O)Nc2ccccn2)cc1 (stereo not given) was read as LANA-H2B inh 22*, HDAC3 inhib 0, APOBEC3G inh -1 and A3A deaminase 0.
`Cc1nc2ccccc2c(C)c1CC(=O)N(CC(C)C)c1c(N)n(Cc2ccccc2)c(=O)[nH]c1=O` gave LANA-H2B inh 0, HDAC3 inhib -2, APOBEC3G inh -2 and A3A deaminase 0.
For CCN(CC(=O)Nc1ccc(N2CCOCC2)cc1)C(=O)COc1ccccc1OC the results were LANA-H2B inh 10*, HDAC3 inhib -2, APOBEC3G inh 0 and A3A deaminase 1.
Cc1ccsc1C(=O)N1CCN(S(=O)(=O)c2cccs2)CC1 was read as LANA-H2B inh 149*, HDAC3 inhib -4, APOBEC3G inh -6 and A3A deaminase -1.
Screening Cc1ccccc1N(C(=O)Cc1c[nH]c2ccccc12)C(C(=O)NC1CCCCC1)c1ccco1 (stereo not given) returned LANA-H2B inh -3, HDAC3 inhib 2, APOBEC3G inh -3 and A3A deaminase -5.
`Cc1ccc(C(=O)NNC(=O)c2csc(N3CCOCC3)n2)s1` gave LANA-H2B inh 5, HDAC3 inhib 5, APOBEC3G inh -4 and A3A deaminase 2.
`C/C(=N\NC(=O)c1cccc(O)c1)c1cccc(NC(=O)c2ccc(F)cc2)c1` gave LANA-H2B inh -3, HDAC3 inhib -5, APOBEC3G inh 13 and A3A deaminase 10.
Screening OC(C#CCN1CCCCCC1)(c1ccccc1)c1cccnc1 (stereo not given) returned LANA-H2B inh 15*, HDAC3 inhib -4, APOBEC3G inh -4 and A3A deaminase -7.
For Cc1cccc(Nc2ncccc2C(=O)O)c1C the results were LANA-H2B inh 59*!, HDAC3 inhib 4, APOBEC3G inh 3 and A3A deaminase 2.
For CCOc1ccc(N2CC(C(=O)NCc3ccco3)CC2=O)cc1 (stereo not given) the results were LANA-H2B inh 4, HDAC3 inhib 5, APOBEC3G inh -4 and A3A deaminase 0.
For Cc1ccc(-c2noc(C3CCCN(C(=O)c4cccc(F)c4)C3)n2)cc1 (stereo not given) the results were LANA-H2B inh 16*, HDAC3 inhib 4, APOBEC3G inh -5 and A3A deaminase 1.
For CC(C)c1ccc(N(C(=O)c2ccc3c(c2)OCO3)C2C=CS(=O)(=O)C2)cc1 (stereo not given) the results were LANA-H2B inh 2, HDAC3 inhib inconclusive, APOBEC3G inh -3 and A3A deaminase -3.
Screening Cc1ccc(S(=O)(=O)N2CCC(C(=O)NCc3ccccc3Cl)CC2)cc1 returned LANA-H2B inh 93*, HDAC3 inhib -2, APOBEC3G inh -6 and A3A deaminase -7.
`CCOc1ccc(C(C)=O)cc1N1C(=O)C2C3C=CC(O3)C2C1=O` (stereo not given) gave LANA-H2B inh -1, HDAC3 inhib -2, APOBEC3G inh 49* and A3A deaminase -6.
Screening Cc1ccc(NC(=O)CSc2nnc(-c3cccnc3)n2-c2ccc(C)cc2)cc1 returned LANA-H2B inh -2, HDAC3 inhib 4, APOBEC3G inh -5 and A3A deaminase 0.
`CN1CCN2c3ncccc3Cc3ccccc3C2C1` (stereo not given) gave LANA-H2B inh -3, HDAC3 inhib -2, APOBEC3G inh -2 and A3A deaminase -1.
Cc1c(NC(=O)c2cccc(NC(=O)COc3cccc(Br)c3)c2)c(=O)n(-c2ccccc2)n1C was read as LANA-H2B inh -1, HDAC3 inhib -2, APOBEC3G inh -10 and A3A deaminase -3.
Screening CCn1c(SCC(=O)OCc2ccccc2)nc2c1c(=O)n(C)c(=O)n2C returned LANA-H2B inh -2, HDAC3 inhib 32*, APOBEC3G inh -5 and A3A deaminase -2.
`Cc1ccc(CNC(=O)CCS(=O)(=O)c2ccc(C)cc2)cc1` gave LANA-H2B inh -3, HDAC3 inhib 1, APOBEC3G inh -2 and A3A deaminase 1.
